# Screening data deposited in PubChem BioAssay by Broad Institute.
# EZH2 inh: inhibitors of human EZH2/PRC2 methyltransferase; Q15910; AID 651548; PRC2 H3K27 methylation, DELFIA TRF, 1 h; inhibition, % at 12.5 µM; actives 0.35% (n = 57,000);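 active means mean inhibition of replicates at least 50% and every single replicate also reaching 50%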;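 further: dimethyl H3K27 on biotinylated H3 21-44 peptide detected by antibody; plate controls were median neutral control wells for no effect and median positive control wells for full effect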
# Target sequence (Q15910 whole entry, looked up): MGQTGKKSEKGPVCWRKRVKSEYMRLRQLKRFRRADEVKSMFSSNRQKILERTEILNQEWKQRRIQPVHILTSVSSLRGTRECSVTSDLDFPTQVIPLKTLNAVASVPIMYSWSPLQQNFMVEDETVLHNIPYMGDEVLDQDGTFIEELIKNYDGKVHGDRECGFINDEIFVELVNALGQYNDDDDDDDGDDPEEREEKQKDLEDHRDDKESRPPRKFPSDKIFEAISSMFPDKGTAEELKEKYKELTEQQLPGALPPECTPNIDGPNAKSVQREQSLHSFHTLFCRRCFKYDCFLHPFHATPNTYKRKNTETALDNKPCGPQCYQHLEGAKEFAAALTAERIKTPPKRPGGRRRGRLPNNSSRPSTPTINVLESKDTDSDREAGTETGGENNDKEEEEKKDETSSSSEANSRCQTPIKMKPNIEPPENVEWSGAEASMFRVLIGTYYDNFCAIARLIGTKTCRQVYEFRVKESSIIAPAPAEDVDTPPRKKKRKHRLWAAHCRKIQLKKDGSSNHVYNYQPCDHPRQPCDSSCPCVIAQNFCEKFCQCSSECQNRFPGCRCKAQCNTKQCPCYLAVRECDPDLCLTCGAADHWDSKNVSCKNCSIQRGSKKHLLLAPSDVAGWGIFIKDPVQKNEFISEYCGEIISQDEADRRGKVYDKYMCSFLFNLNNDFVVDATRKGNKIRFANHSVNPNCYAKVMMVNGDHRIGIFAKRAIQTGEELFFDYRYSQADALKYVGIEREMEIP
# * = called active by the depositor. The sample as a whole holds a higher share of hits than the screen did.
SMILES,EZH2 inh
COc1ccc(C(C)=O)c(O)c1,-3
CCOc1cccc(NC(=O)C2CC(=O)N(/N=C(\C)c3ccc(Br)s3)C(=N)S2)c1 (stereo not given),92*
C[C@H](CO)N1C[C@H](C)[C@H](CN(C)Cc2cccc(F)c2)Oc2cc(C#CC3CC3)ccc2S1(=O)=O,84*
O=S(=O)(N[C@@H]1CC[C@H](CCn2cc(-c3cccc(F)c3)nn2)O[C@H]1CO)c1ccc(F)cc1,-4
COc1ccc(C(=O)CSc2nnc(-c3ccccc3O)n2C)cc1,15
CSc1ccc(CN(CCO)CCO)cc1,3
COC(=O)COc1cccc(NC(=O)c2ccc(Br)cc2)c1,1
COc1cc([C@H]2OC[C@H]3[C@@H]2CO[C@@H]3c2ccc(O)c(OC)c2)ccc1O,80*
C[C@@H]1CN([C@H](C)CO)S(=O)(=O)c2ccc(/C=C/c3ccccc3)cc2O[C@@H]1CN(C)Cc1ccc(C(=O)O)cc1,19
COc1ccc(N(CC(=O)Nc2c(F)cccc2F)S(C)(=O)=O)cc1Cl,-3
COc1cc(-c2oc3cc(O)cc(O)c3c(=O)c2OC2OC(CO)C(O)C(O)C2O)ccc1O (stereo not given),56*
CC(C)c1onc(-c2c(Cl)cccc2Cl)c1COc1ccc(/C=C/c2cccc(C(=O)O)c2)c(Cl)c1,73*
C[C@H](CO)N1C[C@H](C)[C@H](CN(C)Cc2ccccc2)Oc2cc(C#CC3CC3)ccc2S1(=O)=O,26
C[C@H]1CN([C@@H](C)CO)C(=O)c2cc(NS(=O)(=O)c3ccccc3)ccc2O[C@@H]1CN(C)Cc1ccncc1,7
CC(=O)c1ccc(NC(=O)CSc2nc(-c3ccccc3)c(C#N)c(=O)[nH]2)cc1,-8
C[C@@H]1CN([C@H](C)CO)C(=O)c2cc(C#CC3(O)CCCC3)cnc2O[C@H]1CN(C)C(=O)Cc1ccncc1,14
Cc1ccc(S(=O)(=O)Nc2cccc3c2O[C@H](CN(C)Cc2ccncc2)[C@@H](C)CN([C@H](C)CO)C3=O)cc1,-7
CC(O)CCCc1cc(O)cc(O[C@@H]2O[C@H](CO)[C@@H](O)[C@H](O)[C@H]2O)c1 (stereo not given in full),5
C[C@H]1CN([C@@H](C)CO)C(=O)c2cc(/C=C/c3ccccc3)cnc2O[C@H]1CN(C)C(=O)CN1CCOCC1,-4
C[C@H](CO)N1C[C@H](C)[C@@H](CN(C)Cc2ccc(Oc3ccccc3)cc2)Oc2ccc(NC(=O)C3CC3)cc2C1=O,-2
COC(=O)C1=CO[C@@H](O[C@@H]2O[C@H](CO)[C@@H](O)[C@H](O)[C@H]2O)[C@@H]2[C@@H](C)[C@@H](O)[C@@H](OC(=O)/C=C/c3ccc(O)c(O)c3)[C@H]12,11
Cc1ccccc1/C=N/NC(=O)CCCCCCC(=O)O,7
O=C(CCSc1nnc(-c2ccccc2)o1)Nc1ccc(F)cc1,-15
C[C@@H]1CCCCO[C@@H](CN(C)Cc2ccncc2)[C@@H](C)CN([C@@H](C)CO)C(=O)c2cc(NC(=O)c3ccccc3)ccc2O1,14
Nc1c(S(=O)(=O)O)cc(Nc2cccc3ccccc23)c2c1C(=O)c1ccccc1C2=O,82*
SMILES,EZH2 inh
CCCc1cc(=O)oc2cc(OCc3cc(C(=O)O)oc3C)ccc12,-8
CCOC(=O)c1c(NC(=O)CN2C(=O)c3ccccc3S2(=O)=O)sc2c1CCCC2,18
CC(=O)c1c(O)cc(O[C@@H]2O[C@H](CO)[C@@H](O)[C@H](O)[C@H]2O)cc1O,94*
O=C(N[C@H]1CC[C@@H](CCNC(=O)C2CCCC2)O[C@H]1CO)c1ccccn1,8
COc1c(OC)c(O)c2c(=O)c(O)c(-c3ccccc3)oc2c1OC,-30
C[C@@H]1CC[C@]2(C(=O)OC3OC(CO)C(OC4OC(CO)C(O)C(O)C4O)C(O)C3O)CC[C@]3(C)C(=CCC4[C@@]5(C)CC[C@H](O)[C@](C)(C(=O)O)C5CC[C@]43C)C2[C@]1(C)O (stereo not given in full),60*
C[C@H](CO)N1C[C@H](C)[C@@H](CN(C)C(=O)C2CCC2)Oc2cc(C#CCN(C)C)ccc2S1(=O)=O,-15
CO[C@@H]1CN(C)C(=O)c2cc(NC(=O)c3ccc(F)cc3)ccc2OC[C@@H](C)N(C(C)=O)C[C@@H]1C,0
O=C(C[C@@H]1C[C@H]2c3cc(NC(=O)C4CCC4)ccc3O[C@H]2[C@H](CO)O1)NCCN1CCCCC1,-6
Cc1[nH]cnc1/C=N/NC(=O)c1ccccn1,12
